According to article PMC7862700, “An all-to-all approach to the identification of sequence-specific readers for epigenetic DNA modifications on cytosine”:

Key:
Assay in all cases: DAPPL (digital affinity profiling via proximity ligation, sequencing); 10 mM Tris-HCl pH 7.5, 50 mM NaCl, 1 mM DTT, 4% glycerol, room temperature, 30 min; GST-TFs on glutathione beads, 16-mer random dsDNA library, 0.1% formaldehyde crosslink after washing; high values mean tight binding
FLI1 = target: T1, FLI1 (Homo sapiens, UniProt Q01543 1-452); conditions: protein: recombinant; tags: N-terminal GST; dsDNA, one strand shown
T1 sequence: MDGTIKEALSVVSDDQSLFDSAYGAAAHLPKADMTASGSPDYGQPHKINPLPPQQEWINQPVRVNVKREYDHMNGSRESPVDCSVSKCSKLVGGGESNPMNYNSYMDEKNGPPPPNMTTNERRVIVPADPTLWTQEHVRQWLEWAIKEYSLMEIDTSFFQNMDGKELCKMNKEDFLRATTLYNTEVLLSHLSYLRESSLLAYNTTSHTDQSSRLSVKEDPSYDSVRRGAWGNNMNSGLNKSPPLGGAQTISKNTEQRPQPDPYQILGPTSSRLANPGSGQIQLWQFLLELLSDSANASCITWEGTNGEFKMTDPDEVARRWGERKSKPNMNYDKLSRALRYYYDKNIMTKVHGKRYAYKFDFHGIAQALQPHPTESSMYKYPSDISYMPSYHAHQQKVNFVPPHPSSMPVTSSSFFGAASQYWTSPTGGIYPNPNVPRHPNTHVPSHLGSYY
Outline: (§1)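 Human transcription factors fused to GST were expressed in yeast, captured on glutathione beads, given DNA barcodes and pooled with a GST-only negative control. Pools were incubated with 200 nmole of a 16-mer random double-stranded DNA library in Tris/NaCl/DTT/glycerol buffer at room temperature for 30 min. They were then washed, crosslinked with 0.1% formaldehyde, proximity-ligated (BsaI/T4 ligase, 1 h, 37 °C), PCR-amplified and sequenced on an Illumina NextSeq500. Binding signal is each 6-mer's read frequency for a factor divided by its frequency for the GST control.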

ELK1 = target: T2, ELK1 (Homo sapiens, UniProt P19419 1-428); conditions: protein: recombinant; tags: N-terminal GST; dsDNA, one strand shown
T2 sequence: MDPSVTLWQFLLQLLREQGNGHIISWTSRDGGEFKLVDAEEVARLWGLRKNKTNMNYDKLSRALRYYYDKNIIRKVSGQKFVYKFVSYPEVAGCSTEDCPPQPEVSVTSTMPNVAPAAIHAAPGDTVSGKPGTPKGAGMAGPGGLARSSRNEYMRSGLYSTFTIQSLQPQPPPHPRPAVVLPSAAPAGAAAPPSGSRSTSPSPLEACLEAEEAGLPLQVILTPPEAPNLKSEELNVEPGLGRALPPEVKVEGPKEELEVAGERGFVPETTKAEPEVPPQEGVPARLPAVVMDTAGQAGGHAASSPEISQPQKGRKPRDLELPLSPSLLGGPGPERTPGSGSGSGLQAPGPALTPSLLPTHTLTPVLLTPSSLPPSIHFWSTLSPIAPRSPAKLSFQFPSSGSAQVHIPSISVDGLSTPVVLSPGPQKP
Outline: as §1

GABPA = target: T3, GABPA (Homo sapiens, UniProt Q06546 1-454); conditions: protein: recombinant; tags: N-terminal GST; dsDNA, one strand shown
T3 sequence: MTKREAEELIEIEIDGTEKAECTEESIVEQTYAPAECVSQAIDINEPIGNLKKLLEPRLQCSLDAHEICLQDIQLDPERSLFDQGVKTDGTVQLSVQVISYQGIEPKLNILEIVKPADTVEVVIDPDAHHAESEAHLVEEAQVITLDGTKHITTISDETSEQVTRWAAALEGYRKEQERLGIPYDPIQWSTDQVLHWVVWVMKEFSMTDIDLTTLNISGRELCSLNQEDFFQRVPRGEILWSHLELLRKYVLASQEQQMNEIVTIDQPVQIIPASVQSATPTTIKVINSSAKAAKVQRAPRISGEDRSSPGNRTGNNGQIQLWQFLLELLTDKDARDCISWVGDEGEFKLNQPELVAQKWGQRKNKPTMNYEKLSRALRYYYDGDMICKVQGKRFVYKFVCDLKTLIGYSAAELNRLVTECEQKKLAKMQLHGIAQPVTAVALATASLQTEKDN
Outline: as §1

ERG = target: T4, ERG (Homo sapiens, UniProt P11308 1-479); conditions: protein: recombinant; tags: N-terminal GST; dsDNA, one strand shown
T4 sequence: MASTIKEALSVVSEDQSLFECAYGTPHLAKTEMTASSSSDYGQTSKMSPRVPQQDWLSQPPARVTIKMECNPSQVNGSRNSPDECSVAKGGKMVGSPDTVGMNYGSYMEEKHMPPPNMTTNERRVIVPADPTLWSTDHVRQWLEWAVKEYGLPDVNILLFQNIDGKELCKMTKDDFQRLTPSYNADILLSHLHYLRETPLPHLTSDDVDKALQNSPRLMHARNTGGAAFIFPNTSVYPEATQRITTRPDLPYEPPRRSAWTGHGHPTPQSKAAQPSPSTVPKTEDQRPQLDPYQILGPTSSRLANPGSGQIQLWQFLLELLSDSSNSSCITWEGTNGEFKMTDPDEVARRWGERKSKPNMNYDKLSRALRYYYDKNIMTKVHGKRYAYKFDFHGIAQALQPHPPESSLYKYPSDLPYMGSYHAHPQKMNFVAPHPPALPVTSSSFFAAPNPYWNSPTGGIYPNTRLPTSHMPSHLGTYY
Outline: as §1

ELF1 = ELF1 (Homo sapiens, UniProt P32519 1-619); conditions: protein: recombinant; tags: N-terminal GST; dsDNA, one strand shown
Outline: as §1

EHF = target: T5, EHF (Homo sapiens, UniProt Q9NZC4 1-300); conditions: protein: recombinant; tags: N-terminal GST; dsDNA, one strand shown
T5 sequence: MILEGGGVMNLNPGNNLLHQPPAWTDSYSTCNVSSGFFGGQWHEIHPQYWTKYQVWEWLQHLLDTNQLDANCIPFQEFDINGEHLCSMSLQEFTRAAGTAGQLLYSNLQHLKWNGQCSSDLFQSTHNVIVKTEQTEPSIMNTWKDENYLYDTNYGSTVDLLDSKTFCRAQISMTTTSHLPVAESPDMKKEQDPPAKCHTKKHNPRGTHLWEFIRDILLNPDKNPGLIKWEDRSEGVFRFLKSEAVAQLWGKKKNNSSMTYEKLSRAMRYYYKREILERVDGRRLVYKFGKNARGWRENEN
Outline: as §1

SPI1 = SPI1 (Homo sapiens, UniProt P17947 1-270); conditions: protein: recombinant; tags: N-terminal GST; dsDNA, one strand shown
Outline: as §1

SPIB = SPIB (Homo sapiens, UniProt Q01892 1-262); conditions: protein: recombinant; tags: N-terminal GST; dsDNA, one strand shown
Outline: as §1

ELK3 = target: T6, ELK3 (Homo sapiens, UniProt P41970 1-407); conditions: protein: recombinant; tags: N-terminal GST; dsDNA, one strand shown
T6 sequence: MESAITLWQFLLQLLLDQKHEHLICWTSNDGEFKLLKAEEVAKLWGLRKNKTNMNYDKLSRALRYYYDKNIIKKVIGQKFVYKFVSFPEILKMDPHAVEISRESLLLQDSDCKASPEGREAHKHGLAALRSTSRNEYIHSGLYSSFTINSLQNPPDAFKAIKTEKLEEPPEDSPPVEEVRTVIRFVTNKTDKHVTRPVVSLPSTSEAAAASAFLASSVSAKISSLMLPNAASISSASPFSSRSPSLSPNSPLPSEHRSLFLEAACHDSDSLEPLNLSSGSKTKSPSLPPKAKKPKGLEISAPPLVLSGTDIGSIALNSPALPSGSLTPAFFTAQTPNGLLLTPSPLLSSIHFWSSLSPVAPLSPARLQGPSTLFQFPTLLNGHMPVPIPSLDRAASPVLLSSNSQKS
Outline: as §1

FEV = target: T7, FEV (Homo sapiens, UniProt Q99581 1-238); conditions: protein: recombinant; tags: N-terminal GST; dsDNA, one strand shown
T7 sequence: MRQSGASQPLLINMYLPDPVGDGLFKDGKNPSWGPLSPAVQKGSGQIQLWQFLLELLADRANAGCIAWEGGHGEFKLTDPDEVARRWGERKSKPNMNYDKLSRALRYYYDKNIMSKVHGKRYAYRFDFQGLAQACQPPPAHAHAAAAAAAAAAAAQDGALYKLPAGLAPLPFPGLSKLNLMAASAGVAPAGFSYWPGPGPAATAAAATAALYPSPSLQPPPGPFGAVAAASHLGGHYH
Outline: as §1

ETV5 = ETV5 (Homo sapiens, UniProt P41161 1-510); conditions: protein: recombinant; tags: N-terminal GST; dsDNA, one strand shown
Outline: as §1

HSF1 = HSF1 (Homo sapiens, UniProt Q00613 1-529); conditions: protein: recombinant; tags: N-terminal GST; chain copies: 3; dsDNA, one strand shown
Outline: as §1

SPIC = target: T8, SPIC (Homo sapiens, UniProt Q8N5J4 1-248); conditions: protein: recombinant; tags: N-terminal GST; dsDNA, one strand shown
T8 sequence: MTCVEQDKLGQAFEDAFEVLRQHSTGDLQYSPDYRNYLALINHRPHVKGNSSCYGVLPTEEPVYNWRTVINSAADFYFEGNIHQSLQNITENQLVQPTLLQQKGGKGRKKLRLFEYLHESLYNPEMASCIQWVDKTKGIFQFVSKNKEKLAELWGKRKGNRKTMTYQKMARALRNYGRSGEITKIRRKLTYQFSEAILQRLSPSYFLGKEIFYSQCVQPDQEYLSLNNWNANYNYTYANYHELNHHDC
Outline: as §1

ELF4 = ELF4 (Homo sapiens, UniProt Q99607 1-663); conditions: protein: recombinant; tags: N-terminal GST; dsDNA, one strand shown
Outline: as §1

ELK4 = target: T9, ELK4 (Homo sapiens, UniProt P28324-2 1-405); conditions: protein: recombinant; tags: N-terminal GST; dsDNA, one strand shown
T9 sequence: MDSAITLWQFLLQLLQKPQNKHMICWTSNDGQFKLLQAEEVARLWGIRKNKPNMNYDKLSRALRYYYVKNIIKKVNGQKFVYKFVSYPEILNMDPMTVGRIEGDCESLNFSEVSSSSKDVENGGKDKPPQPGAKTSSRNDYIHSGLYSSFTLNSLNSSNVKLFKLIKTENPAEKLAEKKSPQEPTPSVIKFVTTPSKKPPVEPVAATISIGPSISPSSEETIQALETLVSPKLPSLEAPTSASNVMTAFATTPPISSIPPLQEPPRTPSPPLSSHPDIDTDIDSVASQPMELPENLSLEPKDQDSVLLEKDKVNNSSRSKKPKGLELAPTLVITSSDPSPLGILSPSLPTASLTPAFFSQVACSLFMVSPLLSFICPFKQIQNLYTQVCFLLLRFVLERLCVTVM
Outline: as §1

ETV2 = target: T10, ETV2 (Homo sapiens, UniProt O00321 1-342); conditions: protein: recombinant; tags: N-terminal GST; dsDNA, one strand shown
T10 sequence: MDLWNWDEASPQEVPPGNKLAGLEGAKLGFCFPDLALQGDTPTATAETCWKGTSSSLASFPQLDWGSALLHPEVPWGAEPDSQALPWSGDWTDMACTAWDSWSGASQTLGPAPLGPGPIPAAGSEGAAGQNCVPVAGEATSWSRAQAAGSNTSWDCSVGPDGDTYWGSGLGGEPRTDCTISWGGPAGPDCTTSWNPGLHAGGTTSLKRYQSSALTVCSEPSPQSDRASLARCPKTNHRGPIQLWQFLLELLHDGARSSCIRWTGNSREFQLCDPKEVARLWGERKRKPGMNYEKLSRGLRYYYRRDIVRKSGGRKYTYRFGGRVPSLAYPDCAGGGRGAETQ
Outline: as §1

ELF3 = target: T11, ELF3 (Homo sapiens, UniProt P78545 1-371); conditions: protein: recombinant; tags: N-terminal GST; dsDNA, one strand shown
T11 sequence: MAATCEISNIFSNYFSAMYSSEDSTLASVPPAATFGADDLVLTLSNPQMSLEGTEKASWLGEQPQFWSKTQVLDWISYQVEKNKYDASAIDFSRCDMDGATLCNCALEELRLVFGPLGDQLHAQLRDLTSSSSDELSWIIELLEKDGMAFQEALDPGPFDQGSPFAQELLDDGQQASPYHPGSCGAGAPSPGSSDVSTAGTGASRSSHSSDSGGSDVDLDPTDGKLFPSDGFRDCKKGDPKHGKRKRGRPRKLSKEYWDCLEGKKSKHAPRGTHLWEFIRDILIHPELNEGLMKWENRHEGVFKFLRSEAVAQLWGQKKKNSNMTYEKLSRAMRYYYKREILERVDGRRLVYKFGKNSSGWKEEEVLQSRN
Outline: as §1

CRX = CRX (Homo sapiens, UniProt O43186 1-299); conditions: protein: recombinant; tags: N-terminal GST; dsDNA, one strand shown
Outline: as §1

ETV1 = ETV1 (Homo sapiens, UniProt P50549 1-477); conditions: protein: recombinant; tags: N-terminal GST; dsDNA, one strand shown
Outline: as §1

Sequence of CRX (O43186 whole entry): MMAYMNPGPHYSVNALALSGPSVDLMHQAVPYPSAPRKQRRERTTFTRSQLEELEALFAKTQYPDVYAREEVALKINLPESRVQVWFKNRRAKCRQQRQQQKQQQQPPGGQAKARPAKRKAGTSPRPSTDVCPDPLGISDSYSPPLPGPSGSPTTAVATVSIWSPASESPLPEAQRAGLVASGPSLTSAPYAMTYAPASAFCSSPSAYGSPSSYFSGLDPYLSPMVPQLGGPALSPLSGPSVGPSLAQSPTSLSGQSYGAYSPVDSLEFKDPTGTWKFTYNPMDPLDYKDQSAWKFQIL
Sequence of ELF4 (Q99607 whole entry): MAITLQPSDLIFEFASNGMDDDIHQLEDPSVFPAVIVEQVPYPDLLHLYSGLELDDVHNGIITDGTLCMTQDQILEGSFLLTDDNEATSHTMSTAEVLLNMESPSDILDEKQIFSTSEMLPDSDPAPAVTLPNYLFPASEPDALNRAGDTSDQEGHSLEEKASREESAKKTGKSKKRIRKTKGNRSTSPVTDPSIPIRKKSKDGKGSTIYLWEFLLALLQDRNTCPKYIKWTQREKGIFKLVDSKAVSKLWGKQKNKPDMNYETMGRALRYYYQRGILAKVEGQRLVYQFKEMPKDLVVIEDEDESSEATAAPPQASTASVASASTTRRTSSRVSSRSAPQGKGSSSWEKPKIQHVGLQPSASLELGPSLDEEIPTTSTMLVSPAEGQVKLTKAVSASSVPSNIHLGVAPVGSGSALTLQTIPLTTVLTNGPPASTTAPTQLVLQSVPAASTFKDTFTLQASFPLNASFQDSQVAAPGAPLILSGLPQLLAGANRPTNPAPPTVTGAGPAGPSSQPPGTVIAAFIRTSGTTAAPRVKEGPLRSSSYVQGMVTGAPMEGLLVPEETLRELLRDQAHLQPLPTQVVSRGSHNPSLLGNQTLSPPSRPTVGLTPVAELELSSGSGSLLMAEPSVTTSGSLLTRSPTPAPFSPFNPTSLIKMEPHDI
Sequence of SPIB (Q01892 whole entry): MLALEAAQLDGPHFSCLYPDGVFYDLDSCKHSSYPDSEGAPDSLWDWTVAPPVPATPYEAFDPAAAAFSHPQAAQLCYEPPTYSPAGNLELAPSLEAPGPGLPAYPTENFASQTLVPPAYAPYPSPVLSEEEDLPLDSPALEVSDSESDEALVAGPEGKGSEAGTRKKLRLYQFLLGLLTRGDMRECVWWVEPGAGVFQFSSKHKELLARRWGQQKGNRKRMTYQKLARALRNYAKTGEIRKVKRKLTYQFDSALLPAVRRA
Sequence of HSF1 (Q00613 whole entry): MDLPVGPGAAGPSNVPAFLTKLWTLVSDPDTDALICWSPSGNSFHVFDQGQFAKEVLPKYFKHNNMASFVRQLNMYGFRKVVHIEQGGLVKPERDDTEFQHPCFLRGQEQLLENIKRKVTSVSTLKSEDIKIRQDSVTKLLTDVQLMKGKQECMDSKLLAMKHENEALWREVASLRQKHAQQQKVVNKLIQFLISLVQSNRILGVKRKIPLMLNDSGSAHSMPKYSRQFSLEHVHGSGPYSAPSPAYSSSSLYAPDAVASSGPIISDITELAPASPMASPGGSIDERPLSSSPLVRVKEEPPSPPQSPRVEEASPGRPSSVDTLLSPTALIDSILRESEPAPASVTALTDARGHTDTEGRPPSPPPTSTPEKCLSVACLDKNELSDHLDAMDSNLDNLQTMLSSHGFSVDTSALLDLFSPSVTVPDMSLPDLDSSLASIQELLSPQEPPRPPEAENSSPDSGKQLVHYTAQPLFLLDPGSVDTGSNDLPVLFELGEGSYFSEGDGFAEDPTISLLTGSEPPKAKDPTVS
Sequence of ETV1 (P50549 whole entry): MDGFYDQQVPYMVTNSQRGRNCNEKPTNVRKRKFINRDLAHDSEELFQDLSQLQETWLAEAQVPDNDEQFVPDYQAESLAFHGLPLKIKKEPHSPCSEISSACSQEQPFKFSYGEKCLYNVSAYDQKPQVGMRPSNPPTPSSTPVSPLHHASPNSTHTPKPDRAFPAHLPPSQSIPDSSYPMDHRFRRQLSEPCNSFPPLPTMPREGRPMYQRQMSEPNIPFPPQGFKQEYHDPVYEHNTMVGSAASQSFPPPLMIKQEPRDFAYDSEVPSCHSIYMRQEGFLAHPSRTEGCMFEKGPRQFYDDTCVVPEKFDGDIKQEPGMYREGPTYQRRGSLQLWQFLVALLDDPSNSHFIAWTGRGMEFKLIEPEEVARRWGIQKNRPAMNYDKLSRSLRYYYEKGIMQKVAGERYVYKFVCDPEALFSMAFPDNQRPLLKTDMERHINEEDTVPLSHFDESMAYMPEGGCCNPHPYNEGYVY
Sequence of ELF1 (P32519 whole entry): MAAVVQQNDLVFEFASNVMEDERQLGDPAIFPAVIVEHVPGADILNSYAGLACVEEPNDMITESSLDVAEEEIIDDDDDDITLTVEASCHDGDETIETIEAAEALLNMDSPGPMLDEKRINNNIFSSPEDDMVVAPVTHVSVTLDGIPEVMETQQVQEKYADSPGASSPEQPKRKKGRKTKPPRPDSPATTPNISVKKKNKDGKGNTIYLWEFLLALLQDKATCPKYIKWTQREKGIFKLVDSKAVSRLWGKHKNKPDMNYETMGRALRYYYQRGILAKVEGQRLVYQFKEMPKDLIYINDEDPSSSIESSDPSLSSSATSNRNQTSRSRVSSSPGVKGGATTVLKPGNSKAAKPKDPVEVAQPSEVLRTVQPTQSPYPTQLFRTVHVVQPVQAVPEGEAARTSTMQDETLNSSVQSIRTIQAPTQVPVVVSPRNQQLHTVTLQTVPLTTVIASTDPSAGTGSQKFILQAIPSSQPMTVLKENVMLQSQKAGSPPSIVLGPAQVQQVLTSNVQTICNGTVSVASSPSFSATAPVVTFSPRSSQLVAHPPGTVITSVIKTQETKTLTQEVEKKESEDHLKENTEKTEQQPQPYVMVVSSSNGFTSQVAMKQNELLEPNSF
Sequence of ETV5 (P41161 whole entry): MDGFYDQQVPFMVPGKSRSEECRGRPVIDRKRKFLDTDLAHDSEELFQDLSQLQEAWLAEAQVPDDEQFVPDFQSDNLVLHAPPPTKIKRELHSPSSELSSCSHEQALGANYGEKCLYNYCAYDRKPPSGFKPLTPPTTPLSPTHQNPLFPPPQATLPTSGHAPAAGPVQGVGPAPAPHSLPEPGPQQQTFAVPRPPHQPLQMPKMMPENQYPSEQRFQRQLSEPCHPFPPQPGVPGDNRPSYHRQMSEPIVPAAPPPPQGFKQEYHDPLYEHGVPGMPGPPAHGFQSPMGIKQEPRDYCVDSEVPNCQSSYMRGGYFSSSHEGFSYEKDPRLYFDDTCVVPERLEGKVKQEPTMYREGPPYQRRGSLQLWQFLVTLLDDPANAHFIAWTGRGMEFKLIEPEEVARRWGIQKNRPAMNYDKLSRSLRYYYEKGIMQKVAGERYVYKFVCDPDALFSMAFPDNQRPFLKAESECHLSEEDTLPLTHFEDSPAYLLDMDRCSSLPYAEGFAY

How did the binding signal (FLI1) turn out when GTCTCC was run?
The binding signal was 1.45 fold enrichment (6-mer frequency, TF over GST control).

And the binding signal (ELK1)?
The binding signal was 1.5 fold enrichment (6-mer frequency, TF over GST control).

What about the binding signal (GABPA) of the same sequence?
Its binding signal is 1.52 fold enrichment (6-mer frequency, TF over GST control).

And the binding signal (ERG)?
The binding signal was 1.26 fold enrichment (6-mer frequency, TF over GST control).

What about the binding signal (ELF1) of the same sequence?
The binding signal was 1.39 fold enrichment (6-mer frequency, TF over GST control).

And the binding signal (EHF)?
Its binding signal is 1.4 fold enrichment (6-mer frequency, TF over GST control).

What about the binding signal (SPI1) of the same sequence?
The binding signal was 1.52 fold enrichment (6-mer frequency, TF over GST control).

And the binding signal (SPIB)?
The binding signal was 1.43 fold enrichment (6-mer frequency, TF over GST control).

What about the binding signal (ELK3) of the same sequence?
The binding signal was 1.56 fold enrichment (6-mer frequency, TF over GST control).

What about the binding signal (FEV) of the same sequence?
Its binding signal is 1.53 fold enrichment (6-mer frequency, TF over GST control).

What about the binding signal (ETV5) of the same sequence?
The binding signal was 1.46 fold enrichment (6-mer frequency, TF over GST control).

And the binding signal (HSF1)?
The binding signal was 1.15 fold enrichment (6-mer frequency, TF over GST control).

What about the binding signal (SPIC) of the same sequence?
Its binding signal is 1.32 fold enrichment (6-mer frequency, TF over GST control).

What about the binding signal (ELF4) of the same sequence?
Its binding signal is 1.43 fold enrichment (6-mer frequency, TF over GST control).

And the binding signal (ELK4)?
Its binding signal is 1.46 fold enrichment (6-mer frequency, TF over GST control).

What about the binding signal (ETV2) of the same sequence?
Its binding signal is 1.38 fold enrichment (6-mer frequency, TF over GST control).

And the binding signal (ELF3)?
The binding signal was 1.46 fold enrichment (6-mer frequency, TF over GST control).

What about the binding signal (CRX) of the same sequence?
The binding signal was 1.04 fold enrichment (6-mer frequency, TF over GST control).

What about the binding signal (ETV1) of the same sequence?
Its binding signal is 1.37 fold enrichment (6-mer frequency, TF over GST control).
